Laboratory results taken from PubChem BioAssay (Tox21).
Inconclusive results are not listed. Where a call stands in place of a potency, no number is given. Activity calls are given as the source filed them. Unless noted, the call rests on the fitted dose curve.

Assays:
[1] = Nuclear factor erythroid 2-related factor 2/antioxidant responsive element (Nrf2/ARE) small molecule agonists: qHTS cell viability counter screen in human keratinocytes (AID 1919968; active means well fitted curve in the direction sought with a large enough effect in the repeat runs; an effect the other way counts as inactive or inconclusive; further: nearly all actives have a fitted effect of over 55% in size; further: potency means the concentration at half of the fitted maximal effect)
Procedure, shortened: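 Parallel cytotoxicity read: KeratinoSens HaCaT cells, compound treatment 23 h, viability by CellTiter-Fluor fluorescence 1 h post-reagent.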

[2] = Nuclear factor erythroid 2-related factor 2/antioxidant responsive element (Nrf2/ARE) small molecule agonists: luciferase reporter gene qHTS assay in human keratinocytes (AID 1919969); further: nearly all actives have a fitted effect of over 35% in size; further: potency means the concentration at half of the fitted maximal effect
[3] = molecular target: Gonadotropin-releasing hormone receptor (Homo sapiens) (UniProt P30968); assay: Human gonadotropin-releasing hormone receptor (GnRHR) small molecule agonists, calcium flux assay in GnRHR-HEK293 cells (AID 1920063); further: nearly all actives have a fitted effect of over 35% in size; further: potency means the concentration at half of the fitted maximal effect
Sequence of Gonadotropin-releasing hormone receptor (Homo sapiens) (P30968 whole entry, looked up): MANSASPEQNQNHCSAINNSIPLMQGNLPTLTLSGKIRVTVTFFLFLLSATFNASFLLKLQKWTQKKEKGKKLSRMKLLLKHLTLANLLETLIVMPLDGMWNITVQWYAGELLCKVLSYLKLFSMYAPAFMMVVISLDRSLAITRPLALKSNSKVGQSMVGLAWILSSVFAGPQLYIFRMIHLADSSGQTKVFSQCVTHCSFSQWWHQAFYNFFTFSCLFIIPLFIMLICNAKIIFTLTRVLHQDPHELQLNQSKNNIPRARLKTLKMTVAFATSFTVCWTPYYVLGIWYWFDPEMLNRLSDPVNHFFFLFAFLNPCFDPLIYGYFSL
Procedure, shortened: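 Calcium flux, agonist mode, human GnRHR stably integrated in HEK293; dye 1 h at 37 C before compound; Ex/Em=480/540 kinetic read, 3 min; 15 concentrations, triplicate.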

[4] = molecular target: KiSS-1 receptor (Homo sapiens) (UniProt Q969F8); assay: Human kisspeptin (KISS1R) small molecule agonists, calcium flux assay in KISS1R-HEK293 cells (AID 1920064; active means well fitted curve in the direction sought with a large enough effect in the repeat runs; an effect the other way counts as inactive or inconclusive)
Sequence of KiSS-1 receptor (Homo sapiens) (Q969F8 whole entry, looked up): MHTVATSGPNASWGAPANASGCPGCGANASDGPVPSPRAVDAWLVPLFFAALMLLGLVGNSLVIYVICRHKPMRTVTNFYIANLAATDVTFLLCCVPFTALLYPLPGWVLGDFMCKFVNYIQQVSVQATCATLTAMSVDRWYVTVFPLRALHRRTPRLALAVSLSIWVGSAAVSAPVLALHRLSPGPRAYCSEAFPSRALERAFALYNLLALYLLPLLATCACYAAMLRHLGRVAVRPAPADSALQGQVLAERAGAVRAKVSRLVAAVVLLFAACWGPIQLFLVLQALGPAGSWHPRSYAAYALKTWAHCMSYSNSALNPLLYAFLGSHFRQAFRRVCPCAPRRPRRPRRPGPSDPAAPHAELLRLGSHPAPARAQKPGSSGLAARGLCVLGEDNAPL
Procedure, shortened: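 Triplicate 15-concentration series were applied to dye-loaded human KISS1R HEK293 cells, and agonist-evoked calcium fluorescence was captured for 3 min.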

[5] = G protein-coupled receptor (GPCR) small molecule agonists, calcium flux assay: HEK293 wild type cell line counter screen (AID 1920065); further: potency means the concentration at half of the fitted maximal effect
Procedure, shortened: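 Non-specific calcium responders were flagged by adding DMSO-dissolved compounds to dye-loaded cells and reading 480/540 nm fluorescence each second for 3 min; ATP served as positive control.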

[6] = p53 small molecule agonists, cell-based qHTS assay with rat liver microsomes: qHTS cell viability counter screen (AID 1963580); further: nearly all actives have a fitted effect of over 45% in size; further: potency means the concentration at half of the fitted maximal effect
Procedure, shortened: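 After the beta-lactamase ratio was read, CellTiter-Glo was added to the same wells and luminescence measured at 30 min; cells had been treated 16 h at 37 C with compounds, rat liver microsomes and NADPH (0.5 mg/mL final each).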

[7] = p53 small molecule agonists, cell-based qHTS assay: qHTS cell viability counter screen (AID 1963581); further: nearly all actives have a fitted effect of over 45% in size; further: potency means the concentration at half of the fitted maximal effect
Procedure, shortened: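 Multiplexed with the reporter read, a CellTiter-Glo step (30 min, room temperature) gauges ATP-based viability of HCT-116 p53RE-bla cells after 16 h compound incubation at 37 C.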

[8] = molecular target: 5-hydroxytryptamine receptor 2A (Homo sapiens) (UniProt P28223); assay: 5-hydroxytryptamine receptor 2A (HTR2A) small molecule antagonists, cell-based qHTS assay (AID 1963586); further: nearly all actives have a fitted effect of over 45% in size
Sequence of 5-hydroxytryptamine receptor 2A (Homo sapiens) (P28223 whole entry, looked up): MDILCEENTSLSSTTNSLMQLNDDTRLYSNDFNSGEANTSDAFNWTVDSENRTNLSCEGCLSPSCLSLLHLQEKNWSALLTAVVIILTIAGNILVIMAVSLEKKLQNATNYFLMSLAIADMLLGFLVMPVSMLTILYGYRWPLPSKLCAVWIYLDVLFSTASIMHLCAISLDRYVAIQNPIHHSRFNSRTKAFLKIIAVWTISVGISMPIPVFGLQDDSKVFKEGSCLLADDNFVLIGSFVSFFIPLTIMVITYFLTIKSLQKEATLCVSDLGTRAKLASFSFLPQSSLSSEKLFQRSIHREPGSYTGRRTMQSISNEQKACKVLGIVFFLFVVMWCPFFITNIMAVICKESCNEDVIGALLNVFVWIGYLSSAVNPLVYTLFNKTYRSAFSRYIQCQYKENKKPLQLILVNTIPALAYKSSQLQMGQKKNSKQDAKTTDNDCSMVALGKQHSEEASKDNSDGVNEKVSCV
Procedure, shortened: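 CHO cells stably expressing human HTR2A were plated for 18 h at 37 C, then loaded with calcium dye for 1 h. Compounds were preincubated 5 min at room temperature before DOI (4 nM solution) was added. Kinetic fluorescence was read for 3 min.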

[9] = molecular target: 5-hydroxytryptamine receptor 2A (Homo sapiens) (UniProt P28223); assay: 5-hydroxytryptamine receptor 2A (HTR2A) small molecule agonists, cell-based qHTS assay (AID 1963587); further: nearly all actives have a fitted effect of over 30% in size; further: potency means the concentration at half of the fitted maximal effect
Procedure, shortened: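 CHO cells stably expressing human HTR2A, plated 18 h, loaded with calcium dye 1 h at 37 C. Agonist mode: compounds added and intracellular calcium fluorescence recorded kinetically for 2 min at 1 sec intervals.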

[10] = molecular target: Muscarinic acetylcholine receptor M1 (Homo sapiens) (UniProt P11229); assay: Cholinergic receptor muscarinic 1 (CHRM1) small molecule antagonists, cell-based qHTS assay (AID 1963588); further: nearly all actives have a fitted effect of over 40% in size; further: potency means the concentration at half of the fitted maximal effect
Sequence of Muscarinic acetylcholine receptor M1 (Homo sapiens) (P11229 whole entry, looked up): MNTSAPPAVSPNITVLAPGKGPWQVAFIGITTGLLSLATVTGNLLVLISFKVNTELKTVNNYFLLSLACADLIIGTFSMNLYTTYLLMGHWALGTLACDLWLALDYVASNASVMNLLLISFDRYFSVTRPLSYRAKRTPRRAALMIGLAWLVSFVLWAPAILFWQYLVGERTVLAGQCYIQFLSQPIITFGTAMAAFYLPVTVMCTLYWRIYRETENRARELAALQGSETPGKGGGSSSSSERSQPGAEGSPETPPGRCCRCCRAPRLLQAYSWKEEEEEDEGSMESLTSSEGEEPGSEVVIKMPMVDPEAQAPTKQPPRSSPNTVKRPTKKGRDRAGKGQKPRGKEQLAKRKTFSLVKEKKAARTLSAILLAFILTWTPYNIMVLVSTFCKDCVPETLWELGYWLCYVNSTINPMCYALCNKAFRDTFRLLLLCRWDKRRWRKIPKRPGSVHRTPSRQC
Procedure, shortened: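 Compounds were tested at 15 concentrations in three independent runs. Dye-loaded CHRM1-CHO cells were exposed 5 min at room temperature before stimulation by acetylcholine added at 50nM. Intracellular calcium was read kinetically on FDSS for 3 min.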

[11] = molecular target: Beta-2 adrenergic receptor (Homo sapiens) (UniProt P07550); assay: Adrenergic beta2 receptor (ADRB2) small molecule antagonists, cell-based qHTS assay (AID 1963592); further: series mostly up to about 92 µM; nearly all actives have a fitted effect of over 50% in size
Sequence of Beta-2 adrenergic receptor (Homo sapiens) (P07550 whole entry, looked up): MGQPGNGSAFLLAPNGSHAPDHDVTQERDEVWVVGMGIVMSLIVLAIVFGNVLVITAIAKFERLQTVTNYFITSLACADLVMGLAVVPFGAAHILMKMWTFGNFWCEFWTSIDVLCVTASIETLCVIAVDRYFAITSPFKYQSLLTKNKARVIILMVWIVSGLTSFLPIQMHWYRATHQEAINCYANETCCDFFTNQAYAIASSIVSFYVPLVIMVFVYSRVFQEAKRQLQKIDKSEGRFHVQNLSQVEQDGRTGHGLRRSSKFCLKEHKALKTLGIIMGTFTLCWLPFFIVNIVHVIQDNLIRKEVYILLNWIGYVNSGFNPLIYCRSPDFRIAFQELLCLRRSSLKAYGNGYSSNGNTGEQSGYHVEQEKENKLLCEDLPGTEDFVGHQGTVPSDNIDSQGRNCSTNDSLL
Procedure, shortened: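 Assay format: CHO-ADRB2 cells, 18-20hr seeding at 37C/5% CO2, then compound plus 1nM isoproterenol agonist mix for 0.5hr RT. Homogeneous time-resolved fluorescence cAMP detection after 1hr, expressed as 665/615 nm ratio.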

[12] = molecular target: D(2) dopamine receptor (Homo sapiens) (UniProt P14416); assay: Dopamine D2 receptor (DRD2) small molecule antagonists, cell-based qHTS assay (AID 1963595; active means well fitted inhibition curve with a large enough effect in the signal ratio in the repeat runs, with a control signal flat; the % refers to the signal ratio; further: potency means the concentration at half of the fitted maximal effect)
Sequence of D(2) dopamine receptor (Homo sapiens) (P14416 whole entry, looked up): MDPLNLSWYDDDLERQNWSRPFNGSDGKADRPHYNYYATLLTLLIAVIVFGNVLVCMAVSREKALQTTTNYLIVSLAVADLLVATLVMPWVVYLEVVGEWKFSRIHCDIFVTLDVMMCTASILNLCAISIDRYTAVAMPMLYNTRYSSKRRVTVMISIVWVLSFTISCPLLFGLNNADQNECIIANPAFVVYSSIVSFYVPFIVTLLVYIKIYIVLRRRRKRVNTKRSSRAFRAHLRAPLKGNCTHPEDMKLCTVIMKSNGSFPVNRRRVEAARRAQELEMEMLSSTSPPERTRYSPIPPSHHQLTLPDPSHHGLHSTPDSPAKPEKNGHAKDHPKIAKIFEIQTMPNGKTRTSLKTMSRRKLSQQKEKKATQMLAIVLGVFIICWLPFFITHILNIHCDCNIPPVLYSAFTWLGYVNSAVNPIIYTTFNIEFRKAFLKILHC
Procedure, shortened: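 HEK293 cells stably expressing DRD2, preincubated with 0.1 mM Ro20-1724 and compounds 10 min, were stimulated with 200 nM NKH477 plus 12 nM quinpirole for 30 min at room temperature; cAMP measured by HTRF (665/620 nm).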

[13] = p53 small molecule agonists, cell-based qHTS assay with rat liver microsomes (AID 1963578)
Procedure, shortened: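 Cells carrying a p53 response element–beta-lactamase reporter were plated and rested 5 h, then dosed with compound in DMSO plus rat liver microsomes and NADPH, each at 0.5 mg/mL final. After 16 h at 37 C, LiveBLAzer substrate was added for 2 h.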

[14] = p53 small molecule agonists, cell-based qHTS assay (AID 1963582; active means well fitted activation curve with a large enough effect in the signal ratio in the repeat runs, not every such curve was filed as active; the % refers to the signal ratio)
Procedure, shortened: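 Beta-lactamase reporter cells (p53RE-bla) treated with compounds for 16 h at 37 C; FRET substrate, 2 h, room temperature; fluorescence intensity.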

[15] = molecular target: Muscarinic acetylcholine receptor M1 (Homo sapiens) (UniProt P11229); assay: Cholinergic receptor muscarinic 1 (CHRM1) small molecule agonists, cell-based qHTS assay (AID 1963589); further: nearly all actives have a fitted effect of over 35% in size; further: potency means the concentration at half of the fitted maximal effect
Procedure, shortened: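 qHTS, 15-point titration, 3 independent runs: compounds pin-transferred onto dye-loaded CHRM1-CHO cells (human M1), calcium fluorescence followed every second to detect agonism.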

[16] = cAMP Responsive Elements (CRE) small molecule agonists, cell-based qHTS assay (AID 1963590)
Procedure, shortened: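 Quantitative HTS for CRE agonists: HEK 293T CRE-bla cells, overnight plating, 3 h compound incubation at 37 C/5% CO2, then 2 h room-temperature LiveBLAzer B/G FRET substrate loading.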

[17] = cAMP Responsive Elements (CRE) small molecule antagonists, cell-based qHTS assay (AID 1963591; active means well fitted inhibition curve with a large enough effect in the signal ratio in the repeat runs, not every such curve was filed as active; the % refers to the signal ratio)
Procedure, shortened: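 Fluorescence intensity from cleaved LiveBLAzer B/G substrate (2 h, room temperature) quantified CRE-bla activity in HEK 293T cells exposed 3 h to compound with 0.25 uM final NKH477.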

[18] = molecular target: D(2) dopamine receptor (Homo sapiens) (UniProt P14416); assay: Dopamine D2 receptor (DRD2) small molecule agonists, cell-based qHTS assay (AID 1963594); further: nearly all actives have a fitted effect of over 35% in size; further: potency means the concentration at half of the fitted maximal effect
Procedure, shortened: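 HEK293 cells stably expressing human DRD2, pre-treated with PDE inhibitor Ro20-1724 (0.1 mM final) and compound 10 min at room temperature, then stimulated with NKH477 (200nM […]) for 30 min. cAMP read by HTRF (665/620 nm).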

[19] = p53 small molecule agonists, cell-based qHTS assay with human liver microsomes: qHTS cell viability counter screen (AID 1963579); further: nearly all actives have a fitted effect of over 45% in size; further: potency means the concentration at half of the fitted maximal effect
Procedure, shortened: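 Cytotoxicity counter screen: p53RE-bla, 4,000 cells/well; 5 h settle, 37 C/5% CO2; cpd + HLM 0.5 mg/mL + NADPH 0.5 mg/mL (final); 16 h, 37 C; CellTiter-Glo, 30 min RT, luminescence.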

[20] = p53 small molecule agonists, cell-based qHTS assay with human liver microsomes (AID 1963577)
Procedure, shortened: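 Fluorescence of the beta-lactamase reporter in p53RE-bla cells, detected with LiveBLAzer substrate (2 h, room temperature, dark), served as the read-out after 16 h compound exposure at 37 C with human liver microsomes and NADPH, each 0.5 mg/mL final.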

SMILES | Potency [1] | Potency [2] | Potency [3] | Potency [4] | Potency [5] | Potency [6] | Potency [7] | Potency [8] | Potency [9] | Potency [10] | Potency [11] | Potency [12] | Potency [13] | Potency [14] | Potency [15] | Potency [16] | Potency [17] | Potency [18] | Potency [19] | Potency [20]
O=[N+]([O-])c1cccc2c([N+](=O)[O-])cccc12 | inactive | 61.4 µM (active) | inactive | inactive | inactive | inactive | 23.1 µM (active) | inactive | inactive | inactive | inactive | inactive | – | – | – | – | – | – | – | –
CCCOC(=O)Cc1ccc(OCC(=O)N(CC)CC)c(OC)c1 | inactive | inactive | inactive | – | inactive | – | – | – | inactive | inactive | inactive | inactive | inactive | inactive | inactive | inactive | inactive | 0.282 µM (active) | – | –
CCCOc1nn(C(=O)NS(=O)(=O)c2ccccc2C(=O)OC)c(=O)n1C | inactive | 68.3 µM (active) | inactive | – | inactive | – | inactive | inactive | inactive | inactive | inactive | inactive | inactive | inactive | inactive | inactive | inactive | inactive | inactive | –
CCC1(C2=NCCN2)Cc2ccccc2O1 (stereo unspecified) | inactive | inactive | inactive | inactive | – | inactive | – | inactive | – | inactive | inactive | inactive | – | – | inactive | inactive | inactive | – | inactive | –
Clc1ccc(C2(Cn3cncn3)CC(Br)CO2)c(Cl)c1 (stereo unspecified) | inactive | inactive | inactive | – | inactive | inactive | inactive | – | – | inactive | inactive | – | inactive | inactive | inactive | – | inactive | inactive | inactive | inactive
O=c1[nH]c2cc(Cl)ccc2n1C1CCNCC1 | inactive | inactive | inactive | – | inactive | inactive | inactive | inactive | inactive | inactive | – | inactive | inactive | inactive | inactive | – | inactive | inactive | inactive | inactive
O=C(NC(=O)c1cc(F)c(F)cc1Cl)Nc1cc(F)ccc1N1CCC(C(=O)O)CC1 | inactive | inactive | inactive | – | inactive | inactive | inactive | inactive | inactive | inactive | inactive | inactive | inactive | – | inactive | – | – | inactive | inactive | inactive
[Hg+2].[I-].[I-] | 4.33 µM (active) | 1.22 µM (active) | 43.6 µM (active) | – | inactive | – | 18.2 µM (active) | inactive | 49 µM (active) | inactive | – | 27.3 µM (active) | inactive | – | – | – | – | – | 4.58 µM (active) | inactive
CCc1cc2c(s1)-n1c(C)nnc1CN=C2c1ccccc1Cl | inactive | inactive | inactive | inactive | – | – | inactive | inactive | inactive | inactive | inactive | inactive | – | – | inactive | – | – | inactive | inactive | –
O=[N+]([O-])c1cc(C(F)(F)F)c(Cl)c([N+](=O)[O-])c1Nc1ncc(C(F)(F)F)cc1Cl | 9.69 µM (active) | 6.11 µM (active) | inactive | – | 1.23 µM (active) | 25.7 µM (active) | 40.8 µM (active) | – | inactive | 0.472 µM (active) | – | inactive | – | – | inactive | – | – | inactive | 45.8 µM (active) | –
O=C(O)C(F)(F)C(F)(F)C(F)(F)C(F)(F)C(F)(F)F | inactive | inactive | inactive | – | inactive | inactive | inactive | inactive | inactive | inactive | inactive | inactive | – | inactive | inactive | inactive | – | inactive | inactive | –
COc1ccc(CN2CCNCC2)c(OC)c1OC | inactive | inactive | inactive | – | inactive | inactive | inactive | – | – | – | inactive | inactive | inactive | – | – | – | inactive | inactive | inactive | inactive
Cc1ccc(N(SC(F)(Cl)Cl)S(=O)(=O)N(C)C)cc1 | 27.3 µM (active) | 7.7 µM (active) | 34.7 µM (active) | – | 38.9 µM (active) | – | inactive | inactive | 49 µM (active) | – | – | 3.06 µM (active) | inactive | inactive | 49 µM (active) | – | – | – | 16.2 µM (active) | inactive
C=CC(=O)OCC | inactive | inactive | inactive | – | inactive | inactive | inactive | inactive | inactive | inactive | inactive | inactive | – | – | inactive | inactive | inactive | inactive | inactive | –
c1ccc2c(c1)CCNC2 | inactive | inactive | inactive | – | inactive | inactive | inactive | – | inactive | inactive | inactive | inactive | inactive | inactive | inactive | inactive | – | – | inactive | inactive
CCCCCCCCCCCCCC[P+](CCCCCC)(CCCCCC)CCCCCC (tested in a mixture with another compound) | 6.86 µM (active) | inactive | inactive | – | inactive | 16.2 µM (active) | 14.5 µM (active) | inactive | inactive | inactive | inactive | 54.5 µM (active) | inactive | – | inactive | – | – | inactive | – | inactive
c1ccc(Nc2ccc(Nc3ccccc3)cc2)cc1 | inactive | 27.2 µM (active) | inactive | inactive | – | inactive | inactive | – | – | – | inactive | inactive | – | – | – | inactive | inactive | – | inactive | –
CCCCOC(C)=O | inactive | inactive | inactive | – | inactive | inactive | – | inactive | – | inactive | inactive | inactive | inactive | – | – | inactive | inactive | inactive | inactive | inactive
